The record followed here is PubChem BioAssay (Tox21).

Assay [1] can be described thus: qHTS assay to identify small molecule HDAC inhibitors (AID 1259364). Note: potency is the fitted concentration of half-maximal effect.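 Note: wild-type HCT-116 cells with endogenous class I/II HDAC activity; nearly all actives have a fitted effect of over 45% in size.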 A digest of the protocol: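 Read-out: luminescence of HDAC-Glo I/II reagent, 30 min RT, reflecting class I/II deacetylase activity in whole HCT-116 cells pre-exposed 2 h to DMSO-dissolved compounds.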
(qHTS replaces the single test concentration by a dilution series.)

Assay [2] can be described thus: qHTS assay to identify small molecule HDAC inhibitors - cell viability counter screen (AID 1259365). Note: series mostly up to about 92 µM; nearly all actives have a fitted effect of over 50% in size. The method in brief:
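Following a 2hr exposure of overnight-plated wild-type HCT-116 cells to DMSO-delivered compounds, CellTiter-Glo was added and luminescence recorded after 30min at room temperature.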

A short description of assay [3]: qHTS assay to identify small molecule agonists of the sonic hedgehog signaling (Shh) pathway - cell viability counter screen (AID 1259366). Note: nearly all actives have a fitted effect of over 50% in size. A digest of the protocol:
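After a 4hr attachment at 37C, NIH/3T3 cells bearing an integrated Gli1-driven luciferase reporter were dosed with compounds. Treatment lasted 24hr, with the final hour including CellTiter-Fluor for a fluorescence viability measurement.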

The nature of assay [4]: qHTS assay to identify small molecule antagonists of the sonic hedgehog signaling (Shh) pathway - cell viability counter screen (AID 1259367). Note: nearly all actives have a fitted effect of over 55% in size. The method in brief: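 NIH/3T3-derived Gli1-Luc reporter cells, 2,000/well, plated 4 hr before compound addition, then stimulated with conditioned medium for 24 hr at 37C. Viability measured in the same wells by CellTiter-Fluor fluorescence, reagent added at 23 hr for 1 hr.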

Assay [5] in a line: qHTS assay to identify small molecule agonists of the sonic hedgehog signaling (Shh) pathway (AID 1259368; calls by dose curve;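 note: NIH/3T3-derived 3T3Gli1-Luc cells carrying a stable Gli1-driven firefly luciferase reporter; series mostly up to about 92 µM; nearly all actives have a fitted effect of over 15% in size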). The method in brief:
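A Gli1 transcriptional response element controlled firefly luciferase in 3T3Gli1-Luc cells. Compounds and a positive control were added 4 hr after plating, and cells were incubated a further 24 hr at 37 C before luminescence detection.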

The nature of assay [6]: qHTS assay to identify small molecule antagonists of the sonic hedgehog signaling (Shh) pathway (AID 1259369; calls by dose curve; note: nearly all actives have a fitted effect of over 45% in size; note: potency is the fitted concentration of half-maximal effect). A digest of the protocol:
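For antagonist detection, the reporter line received test compounds together with conditioned medium, incubated 24hr at 37 C, 5% CO2, then luminescence was recorded following 30min room-temperature luciferase reagent incubation.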

Assay [7] can be described thus: qHTS assay to identify small molecule agonists of the androgen receptor (AR) signaling pathway in the presence of an antagonist - cell viability counter screen (AID 1259379).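 Note: MDA-kb2 human breast cancer cells carrying an MMTV luciferase reporter; series mostly up to about 92 µM; nearly all actives have a fitted effect of over 25% in size.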 The method in brief: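 Seed MDA-kb2 at 3,000 cells/well; incubate 5 hr, 37C, 0% CO2. Add nilutamide to 3.0uM final, then pin compounds at 15 concentrations. Incubate 16 hr. Add CellTiter-Fluor at 15 hr, read fluorescence after 1 hr.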

Assay [8] can be described thus: qHTS assay to identify small molecule agonists of the estrogen receptor beta (ER-beta) signaling pathway - cell viability counter screen (AID 1259380). Note: nearly all actives have a fitted effect of over 30% in size. The method in brief:
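CellTiter-Glo read, 30 min RT, same wells as bla assay; cells ER-beta-UAS-bla HEK293T; 16 hr compound, 37C; medium 2% charcoal-stripped FBS.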

Assay [9] in a line: qHTS assay to identify small molecule antagonists of the estrogen receptor beta (ER-beta) signaling pathway - cell viability counter screen (AID 1259382). Note: series mostly up to about 92 µM; nearly all actives have a fitted effect of over 55% in size. A digest of the protocol:
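In this multiplexed counter screen, cells were seeded at 2,000 per well in medium with 2% charcoal-stripped FBS and incubated 6 hr before compound and 1nM final E2 were added. Sixteen hours later, ATP-based luminescence reported viability.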

The nature of assay [10]: qHTS assay to identify small molecule agonists or antagonists of the thyroid stimulating hormone receptor (TSHR) signaling pathway - wild type cell line counter screen (AID 1259384; calls by dose curve). A digest of the protocol:
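Wild-type Hek293 cells, 800/well, 18 h at 37C, then compound with Ro20-1724 for 30 min RT. cAMP by HTRF (cAMP-d2/anti-cAMP cryptate), 1 h RT, fluorescence read. 15 concentrations, triplicates.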

Assay [11] addresses Thyrotropin receptor (Homo sapiens) (UniProt P16473). The assay is described as follows: qHTS assay to identify small molecule antagonists of the thyroid stimulating hormone receptor (TSHR) signaling pathway (AID 1259385; calls by dose curve; note: nearly all actives have a fitted effect of over 20% in size). A digest of the protocol: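 TSHR-HEK293 cells (800/well) plated 18 h, then compounds with Ro20-1724 and TSH at 1.5 ng/mL final, 30 min at room temperature. cAMP quantified by HTRF (cAMP-d2/anti-cAMP-cryptate, 1 h); 15 concentrations in triplicate.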

A short description of assay [12]: qHTS assay to identify small molecule agonists of the estrogen receptor alpha (ER-alpha) signaling pathway in the presence of an antagonist - cell viability counter screen (AID 1259386).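 Note: series mostly up to about 92 µM; cells exposed to compounds for 22 h at 37 °C before the viability read; nearly all actives have a fitted effect of over 30% in size.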 A digest of the protocol: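 Viability counter screen using VM7Luc4E2 (full-length ER-alpha, four ERE-luciferase). The cells were treated with compounds alongside ICI-182,780 10.0nM for 22hr, and live-cell protease fluorescence was quantified with CellTiter-Fluor.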

Assay [13] has as its target Progesterone receptor (Homo sapiens) (UniProt P06401). The experiment in a line: qHTS assay to identify small molecule agonists of the progesterone receptor (PR) signaling pathway (AID 1346784; calls by dose curve; note: nearly all actives have a fitted effect of over 30% in size). A digest of the protocol:
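Using charcoal-stripped serum (2%) to limit endogenous steroids, PR-UAS-bla HEK 293T cells received compounds for 16 hr at 37C after 6 hr plating; beta-lactamase FRET fluorescence was recorded following 2 hr substrate loading at room temperature.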

For assay [14] the target is unchanged. The experiment in a line: qHTS assay to identify small molecule antagonists of the progesterone receptor (PR) signaling pathway (AID 1346795; active = well fitted inhibition curve with a large enough effect in the signal ratio in the repeat runs, not every such curve was filed as active; the % refers to the signal ratio; note: potency is the fitted concentration of half-maximal effect). The method in brief: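 Inhibition of R5020-induced (1 nM final) beta-lactamase reporter signal in PR-UAS-bla HEK293T cells was scored by FRET fluorescence after overnight (16 hr) compound treatment.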
A short description of assay [15]: qHTS assay to identify small molecule antagonists of the progesterone receptor (PR) signaling pathway - cell viability counter screen (AID 1346798). Note: series mostly up to about 92 µM; nearly all actives have a fitted effect of over 50% in size. A digest of the protocol:
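ATP content as viability readout: CellTiter-Glo luminescence, 30 min room temperature, in PR-UAS-bla HEK293T cells after 16 hr compound/R5020 treatment at 37C and 5% CO2.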

In assay [16] the target is Estrogen receptor beta (Homo sapiens) (UniProt Q92731). The experiment in a line: qHTS assay to identify small molecule agonists of the estrogen receptor beta (ER-beta) signaling pathway (AID 1259377; active = well fitted activation curve with a large enough effect in the signal ratio in the repeat runs, not every such curve was filed as active; the % refers to the signal ratio). The method in brief:
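In HEK293T cells bearing a UAS-beta-lactamase reporter under ER-beta control, DMSO-delivered compounds were incubated for 16 hr at 37C. Activity was detected as fluorescence 2 hours after LiveBLAzer B/G FRET substrate addition.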

For assay [17] the target is unchanged. The assay is described as follows: qHTS assay to identify small molecule antagonists of the estrogen receptor beta (ER-beta) signaling pathway (AID 1259378; active = well fitted inhibition curve with a large enough effect in the signal ratio in the repeat runs, not every such curve was filed as active; the % refers to the signal ratio). The method in brief: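 ER-beta-UAS-bla HEK293T cells in 2% charcoal-stripped FBS medium treated with compound plus 1nM final 17-beta-estradiol for 16 hr at 37C. Beta-lactamase reporter read by FRET substrate fluorescence after 2 hours at room temperature.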

Values joined by “and” are separate entries in the source; they are usually repeats but may differ in a detail not shown here. Equal values may be shown once. Results filed as inconclusive are left out. The source holds several records for some structures; these can differ, active in one and inactive in another. Active and inactive are the calls of the source. Unless noted, calls come from the whole dose curve; as a rule, active = well fitted curve in the direction sought with a large enough effect in the repeat runs; inconclusive = weak or mixed curves; inactive = no such curve, though single readings can be large; an effect the other way counts as inactive or inconclusive.

Progesterone receptor (Homo sapiens), sequence (P06401 whole entry, looked up): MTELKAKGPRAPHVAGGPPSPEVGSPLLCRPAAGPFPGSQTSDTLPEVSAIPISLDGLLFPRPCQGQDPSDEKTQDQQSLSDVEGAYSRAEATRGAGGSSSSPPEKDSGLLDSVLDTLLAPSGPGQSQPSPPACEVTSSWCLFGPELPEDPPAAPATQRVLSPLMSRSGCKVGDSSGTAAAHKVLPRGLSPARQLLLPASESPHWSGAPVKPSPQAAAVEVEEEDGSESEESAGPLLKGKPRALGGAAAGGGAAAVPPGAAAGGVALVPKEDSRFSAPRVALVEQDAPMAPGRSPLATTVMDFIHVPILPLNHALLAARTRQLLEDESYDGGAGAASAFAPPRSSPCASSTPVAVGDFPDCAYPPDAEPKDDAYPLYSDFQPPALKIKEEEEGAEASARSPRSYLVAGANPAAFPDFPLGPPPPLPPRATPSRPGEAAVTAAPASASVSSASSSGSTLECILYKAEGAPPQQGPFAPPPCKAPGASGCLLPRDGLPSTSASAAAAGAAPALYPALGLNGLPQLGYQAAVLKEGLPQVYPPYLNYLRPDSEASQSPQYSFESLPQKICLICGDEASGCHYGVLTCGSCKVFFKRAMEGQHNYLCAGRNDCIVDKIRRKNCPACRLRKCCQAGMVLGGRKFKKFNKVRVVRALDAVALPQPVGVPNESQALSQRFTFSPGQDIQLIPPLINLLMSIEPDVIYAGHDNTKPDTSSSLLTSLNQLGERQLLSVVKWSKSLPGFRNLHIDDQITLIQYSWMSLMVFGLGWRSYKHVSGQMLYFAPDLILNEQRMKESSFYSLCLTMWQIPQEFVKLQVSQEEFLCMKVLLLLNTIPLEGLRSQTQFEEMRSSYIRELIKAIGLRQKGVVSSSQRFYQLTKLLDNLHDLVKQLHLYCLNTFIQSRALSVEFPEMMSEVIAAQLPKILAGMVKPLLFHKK
Estrogen receptor beta (Homo sapiens), sequence (Q92731 whole entry, looked up): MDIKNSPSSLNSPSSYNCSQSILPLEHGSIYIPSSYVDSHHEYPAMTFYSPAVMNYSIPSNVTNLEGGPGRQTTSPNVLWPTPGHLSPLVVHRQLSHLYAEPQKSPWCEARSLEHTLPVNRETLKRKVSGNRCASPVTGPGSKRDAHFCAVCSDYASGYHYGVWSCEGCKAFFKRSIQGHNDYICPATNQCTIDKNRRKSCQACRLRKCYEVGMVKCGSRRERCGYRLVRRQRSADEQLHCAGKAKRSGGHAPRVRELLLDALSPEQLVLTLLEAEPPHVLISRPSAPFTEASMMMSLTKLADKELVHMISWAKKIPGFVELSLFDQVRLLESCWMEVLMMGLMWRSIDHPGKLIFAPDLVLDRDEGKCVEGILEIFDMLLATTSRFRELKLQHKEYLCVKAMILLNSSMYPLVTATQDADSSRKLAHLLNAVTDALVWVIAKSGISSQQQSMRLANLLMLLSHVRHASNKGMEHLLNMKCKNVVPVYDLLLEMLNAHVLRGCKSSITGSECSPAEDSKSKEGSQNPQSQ
Thyrotropin receptor (Homo sapiens), sequence (P16473 whole entry, looked up): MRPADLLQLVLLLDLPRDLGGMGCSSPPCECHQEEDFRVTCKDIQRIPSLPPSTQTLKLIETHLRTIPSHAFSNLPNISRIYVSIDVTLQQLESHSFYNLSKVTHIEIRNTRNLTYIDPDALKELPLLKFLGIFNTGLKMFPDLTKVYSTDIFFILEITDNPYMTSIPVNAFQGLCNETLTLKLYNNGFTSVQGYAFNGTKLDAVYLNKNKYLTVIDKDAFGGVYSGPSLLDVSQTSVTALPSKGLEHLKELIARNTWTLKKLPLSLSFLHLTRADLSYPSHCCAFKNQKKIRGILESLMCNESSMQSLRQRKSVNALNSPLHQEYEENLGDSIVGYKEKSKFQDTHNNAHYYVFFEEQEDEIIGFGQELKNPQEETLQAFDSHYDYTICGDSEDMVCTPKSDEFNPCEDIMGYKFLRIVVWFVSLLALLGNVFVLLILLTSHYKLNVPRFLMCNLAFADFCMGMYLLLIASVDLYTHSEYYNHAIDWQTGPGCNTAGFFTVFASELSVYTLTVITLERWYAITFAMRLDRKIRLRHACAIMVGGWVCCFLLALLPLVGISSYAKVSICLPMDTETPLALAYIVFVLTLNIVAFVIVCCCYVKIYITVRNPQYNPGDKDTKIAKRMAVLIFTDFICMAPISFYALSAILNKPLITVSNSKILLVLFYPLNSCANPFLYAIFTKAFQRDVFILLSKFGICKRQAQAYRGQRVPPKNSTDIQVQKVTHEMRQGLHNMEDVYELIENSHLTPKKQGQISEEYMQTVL

Turning to `CC(C)(Cl)Cl`, the Potency result in assay [1], in [3], in assay [4], in assay [6], in assay [8] and in assay [9] was “inactive” throughout. Moreover, the Potency entry in assay [11], in assay [14] and in assay [15] was “inactive” in each case. The outcome in assay [2], in assay [5], in assay [7], in [10], in assay [12] and in assay [13] was inactive.

For `CCCCCCCCCCCC#N`, the Potency result in assay [1], in [3], in assay [4], in assay [6], in assay [16] and in assay [8] was “inactive” in each case. The Potency entry in assay [9], in assay [11], in [14] and in assay [15] was “inactive” throughout. The outcome in assay [2], in assay [5], in [7], in [10], in assay [12] and in [13] was inactive.

`CC1OC(C)OC(C)O1` (stereo not drawn): the Potency entry in assay [1], in assay [3], in assay [4], in [6], in assay [16] and in assay [8] was “inactive” in each case. Moreover, the Potency result in assay [9], in assay [14] and in assay [15] was “inactive” throughout. Besides, the molecule was classed as inactive in assay [2], in assay [5], in assay [7], in assay [12] and in [13].

Take `c1ccc2c(c1)oc1ccccc12`: the Potency result in assay [1], in assay [3], in assay [4], in [6], in assay [16] and in assay [8] was “inactive” in each case. The Potency result in [9], in assay [11], in [14] and in [15] was “inactive” throughout. For the same molecule, the result in assay [2], in assay [5], in assay [17], in [7], in assay [10] and in [12] was inactive. Besides, the outcome in [13] was inactive.

In the case of `CCN(CC)CCO`, the Potency result in [1], in assay [3], in assay [4], in assay [6], in assay [16] and in assay [8] was “inactive” throughout. Further, the Potency result in assay [9], in [11], in assay [14] and in assay [15] was “inactive” each time. The call in assay [2], in assay [5], in [17], in assay [7], in assay [12] and in assay [13] was inactive.

On to `CC(C)(C)C(O)(CCc1ccc(Cl)cc1)Cn1cncn1` (stereo not drawn), for which the Potency entry in [1], in [3], in assay [4], in [9] and in assay [11] was “inactive” in each case. Also, the outcome in [2], in assay [5], in assay [7], in [10], in assay [12] and in assay [13] was inactive. In addition, in assay [14], the Potency was 17.4 µM (active) and 24.3 µM (active).

On to `Clc1cccc(Cl)c1Cl`, for which the Potency entry in [1], in assay [3], in assay [4], in [6], in [8] and in assay [9] was “inactive” each time. Also, the Potency result in assay [11], in assay [14] and in assay [15] was “inactive” each time. Moreover, the result in assay [2], in assay [5], in assay [7], in [12] and in [13] was inactive.

As for `CCc1cccc(C)c1N(C(=O)CCl)C(C)COC` (stereo not drawn), the Potency result in assay [1], in assay [3], in assay [4], in [6], in assay [16] and in assay [8] was “inactive” each time. The Potency result in assay [9], in [11] and in assay [15] was “inactive” in each case. For the same molecule, the outcome in assay [2], in assay [5], in assay [7], in assay [10], in assay [12] and in assay [13] was inactive.

For `CN(C)[C@@H]1C(=O)C(C(N)=O)=C(O)[C@@]2(O)C(=O)C3=C(O)c4c(O)cccc4[C@@](C)(O)[C@H]3C[C@@H]12`, the Potency entry in assay [1], in assay [3], in assay [4], in [6], in assay [16] and in assay [8] was “inactive” throughout. For the same molecule, the Potency entry in assay [9], in assay [11], in [14] and in assay [15] was “inactive” in each case. In addition, the result in assay [2], in [5], in assay [17], in assay [7], in assay [12] and in assay [13] was inactive.

Turning to `C=CCO`, the Potency in [1] was 28.5 µM (active) and inactive. Moreover, the call in [2], in assay [5], in [7], in assay [12] and in assay [13] was inactive. The Potency entry in assay [3], in assay [4], in assay [6], in assay [8], in assay [9] and in [11] was “inactive” throughout. Besides, the Potency result in [14] and in assay [15] was “inactive” each time.

As for `CN1C(=O)CN=C(c2ccccc2)c2cc(Cl)ccc21`, the Potency result in assay [1], in assay [3], in assay [4], in [8], in [9] and in assay [11] was “inactive” throughout. Besides, the Potency entry in assay [15] was “inactive”. In addition, the result in assay [2], in assay [5], in assay [7], in assay [10], in assay [12] and in [13] was inactive. In addition, the Potency in [6] was 4.39 µM (active).
